Measurements: PubChem BioAssay (EPA / NIEHS)
Inconclusive results are not listed. The source made the active and inactive calls. The calls were made as follows, unless noted: active = hit-call score of the fitted dose curve at least 0.9, where 1 is the maximum; inconclusive = response in the unintended direction; inactive = score below 0.9.

Key:
[1] = biological target: Estrogen receptor (Homo sapiens) (UniProt P03372); assay: ATG_ERa_TRANS: Attagene TRANS-FACTORIAL HepG2 Assay for human Estrogen Receptor alpha (ERa) (AID 2282970); conditions: HepG2 Attagene TRANS ERa GAL4 reporter, mRNA
Summary of the method: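 Human liver HepG2, transient transfection of multiple GAL4-UAS reporter units; TRANS format (exogenous NR-Gal4 chimera). 24 h dosing. Readout: reporter mRNA, RT-PCR, 6-FAM primer extension, HpaI digest, capillary electrophoresis. Positive direction vs DMSO.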

[2] = biological target: X-box-binding protein 1 (Homo sapiens) (UniProt P17861); assay: ATG_Xbp1_CIS: Attagene CIS-FACTORIAL HepG2 Assay for human X-box Binding Protein 1 (XBP1) (AID 2282972; active = hit-call score of the fitted dose curve at least 0.9, where 1 is the maximum; inactive = score below 0.9); conditions: HepG2 XBP1 cis-element reporter, Attagene multiplex; actives raise or lower the signal
X-box-binding protein 1 (Homo sapiens), sequence (P17861 whole entry, looked up): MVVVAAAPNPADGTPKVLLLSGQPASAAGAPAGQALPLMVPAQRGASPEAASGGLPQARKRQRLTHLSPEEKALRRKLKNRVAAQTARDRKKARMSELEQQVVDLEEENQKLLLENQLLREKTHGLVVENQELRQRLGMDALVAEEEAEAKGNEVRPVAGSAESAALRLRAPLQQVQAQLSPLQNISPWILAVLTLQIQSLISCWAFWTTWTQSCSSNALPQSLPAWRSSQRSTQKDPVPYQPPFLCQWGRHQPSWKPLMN
Summary of the method: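 HepG2 cells transiently transfected with multiple cis-element reporter units report endogenous TF activity; 24 h exposure, then reporter mRNA measured by RT-PCR, 6-FAM labelling, HpaI digestion and capillary electrophoresis. Bidirectional fitting versus DMSO.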

[3] = biological target: Estrogen-related receptor gamma (Homo sapiens) (UniProt P62508); assay: ATG_ERRg_TRANS: Attagene TRANS-FACTORIAL HepG2 Assay for human Estrogen-Related Receptor gamma (ERRg) (AID 2282977); conditions: HepG2 Attagene TRANS reporter, ERRg transactivation;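 also: hits increase reporter signal over DMSO so potencies reflect activators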
Estrogen-related receptor gamma (Homo sapiens), sequence (P62508 whole entry, looked up, the tested form may be a part): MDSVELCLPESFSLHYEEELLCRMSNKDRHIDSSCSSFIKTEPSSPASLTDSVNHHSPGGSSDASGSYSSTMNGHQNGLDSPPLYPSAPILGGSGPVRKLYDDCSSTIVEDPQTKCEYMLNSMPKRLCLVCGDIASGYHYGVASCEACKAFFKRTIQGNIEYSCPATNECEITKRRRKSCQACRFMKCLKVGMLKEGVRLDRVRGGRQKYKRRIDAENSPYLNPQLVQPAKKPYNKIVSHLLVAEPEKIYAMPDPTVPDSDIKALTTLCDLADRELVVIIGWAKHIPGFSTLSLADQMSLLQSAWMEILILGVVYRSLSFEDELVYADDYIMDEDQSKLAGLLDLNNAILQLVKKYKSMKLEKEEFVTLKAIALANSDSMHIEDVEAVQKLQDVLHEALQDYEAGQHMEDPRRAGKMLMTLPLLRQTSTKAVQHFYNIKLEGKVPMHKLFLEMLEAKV
Summary of the method: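 HepG2 cells transiently transfected with multiplexed GAL4-UAS reporter units and chimeric NR-Gal4 constructs were exposed to test chemicals for 24 h. Reporter mRNA was measured by RT-PCR, 6-FAM primer extension, HpaI digestion and capillary electrophoresis; gain-of-signal versus DMSO.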

[4] = biological target: Bile acid receptor (Homo sapiens) (UniProt Q96RI1); assay: ATG_FXR_TRANS: Attagene TRANS-FACTORIAL HepG2 Assay for Farnesoid X Receptor (FXR) (AID 2282979); conditions: HepG2 Attagene TRANS FXR-GAL4 reporter transcription;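 also: hits raise reporter mRNA above DMSO so AC50 marks FXR activation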
Bile acid receptor (Homo sapiens), sequence (Q96RI1 whole entry, looked up, the tested form may be a part): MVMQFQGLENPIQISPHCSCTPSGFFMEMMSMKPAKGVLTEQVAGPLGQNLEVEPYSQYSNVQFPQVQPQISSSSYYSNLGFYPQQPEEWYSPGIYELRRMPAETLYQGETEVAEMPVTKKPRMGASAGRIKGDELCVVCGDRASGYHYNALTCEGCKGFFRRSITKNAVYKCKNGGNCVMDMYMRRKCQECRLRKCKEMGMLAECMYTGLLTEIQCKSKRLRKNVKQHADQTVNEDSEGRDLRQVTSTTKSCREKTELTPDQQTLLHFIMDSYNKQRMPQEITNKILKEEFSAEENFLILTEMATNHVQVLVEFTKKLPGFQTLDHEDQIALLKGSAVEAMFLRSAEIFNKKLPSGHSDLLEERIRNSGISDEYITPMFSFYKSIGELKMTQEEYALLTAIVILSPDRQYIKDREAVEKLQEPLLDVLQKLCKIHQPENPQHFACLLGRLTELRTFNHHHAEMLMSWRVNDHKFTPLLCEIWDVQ
Summary of the method: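 Transient transfection of HepG2 with multiplexed GAL4-UAS reporter units; exogenous FXR-GAL4 chimera. Dose 24 h → TriZol RNA → oligo(dT) RT → PCR, 6-FAM primer extension, HpaI cut → CE. Gain vs DMSO.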

[5] = biological target: Oxysterols receptor LXR-alpha (Homo sapiens) (UniProt Q13133); assay: ATG_LXRa_TRANS: Attagene TRANS-FACTORIAL HepG2 Assay for human Liver X Receptor alpha (LXRa) (AID 2282980); conditions: HepG2 Attagene TRANS reporter, LXRa transactivation
Oxysterols receptor LXR-alpha (Homo sapiens), sequence (Q13133 whole entry, looked up, the tested form may be a part): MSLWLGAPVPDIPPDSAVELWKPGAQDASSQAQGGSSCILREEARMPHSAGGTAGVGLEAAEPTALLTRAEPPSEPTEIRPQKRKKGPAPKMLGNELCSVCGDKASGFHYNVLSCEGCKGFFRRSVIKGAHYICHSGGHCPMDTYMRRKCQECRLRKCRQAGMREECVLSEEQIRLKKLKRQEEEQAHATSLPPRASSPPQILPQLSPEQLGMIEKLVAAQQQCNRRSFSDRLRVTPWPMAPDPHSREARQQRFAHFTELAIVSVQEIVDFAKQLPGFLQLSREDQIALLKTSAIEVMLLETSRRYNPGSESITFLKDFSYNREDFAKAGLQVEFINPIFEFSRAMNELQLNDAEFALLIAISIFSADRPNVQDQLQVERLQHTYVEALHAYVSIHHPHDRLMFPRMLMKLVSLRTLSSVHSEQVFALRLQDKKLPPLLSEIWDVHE
Summary of the method: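 Transfect HepG2 with GAL4-UAS multiplex reporter constructs (TRANS format, chimeric receptor-GAL4); treat 24 h; extract RNA, reverse-transcribe, PCR-amplify, FAM-label, HpaI-digest; resolve fragments by capillary electrophoresis. Upward response vs DMSO.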

[6] = biological target: Oxysterols receptor LXR-beta (Homo sapiens) (UniProt P55055); assay: ATG_LXRb_TRANS: Attagene TRANS-FACTORIAL HepG2 Assay for human Liver X Receptor beta (LXRb) (AID 2282981); conditions: HepG2 Attagene TRANS GAL4-LXRb reporter, mRNA
Summary of the method: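 HepG2 cells transiently transfected with multiple reporter transcription units carrying chimeric NR-Gal4 proteins acting on GAL4-UAS reporters; compound exposure 24 h. Reporter mRNA quantified by RT-PCR, 6-FAM labelling, HpaI digestion and capillary electrophoresis; gain of signal versus DMSO.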

[7] = ATG_M_06_TRANS: Attagene TRANS-FACTORIAL HepG2 Assay for M06 Transcription Factor (Internal Marker) (AID 2282983); conditions: HepG2 Attagene TRANS M06 internal marker reporter
Summary of the method: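 Transfect HepG2 with MRTUs → dose compounds 24 h → isolate RNA, oligo(dT) RT → PCR with reporter primers → 6-FAM primer extension → HpaI digest → CE fragment analysis. Positive direction vs DMSO.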

[8] = biological target: Nuclear receptor subfamily 4 group A member 2 (Homo sapiens) (UniProt P43354); assay: ATG_NURR1_TRANS: Attagene TRANS-FACTORIAL HepG2 Assay for human Nuclear Receptor Related Protein 1 (NURR1) (AID 2282985); conditions: HepG2 Attagene TRANS reporter, mRNA readout
Summary of the method: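 HepG2 cells transiently transfected with GAL4-UAS reporter units and chimeric NR-Gal4 constructs; chemical exposure 24 h. Reporter mRNA quantified by RT-PCR, fluorescent labelling and capillary electrophoresis; gain of signal fitted relative to DMSO baseline.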

[9] = biological target: Nuclear respiratory factor 1 (Homo sapiens) (UniProt Q16656); assay: ATG_NRF1_CIS: Attagene CIS-FACTORIAL HepG2 Assay for human Nuclear Respiratory Factor 1 (NRF1) Orphan Gene (AID 2282987; active = hit-call score of the fitted dose curve at least 0.9, where 1 is the maximum; inactive = score below 0.9); conditions: HepG2 NRF1 cis-element reporter, Attagene multiplex; actives raise or lower the signal
Nuclear respiratory factor 1 (Homo sapiens), sequence (Q16656 whole entry, looked up, the tested form may be a part): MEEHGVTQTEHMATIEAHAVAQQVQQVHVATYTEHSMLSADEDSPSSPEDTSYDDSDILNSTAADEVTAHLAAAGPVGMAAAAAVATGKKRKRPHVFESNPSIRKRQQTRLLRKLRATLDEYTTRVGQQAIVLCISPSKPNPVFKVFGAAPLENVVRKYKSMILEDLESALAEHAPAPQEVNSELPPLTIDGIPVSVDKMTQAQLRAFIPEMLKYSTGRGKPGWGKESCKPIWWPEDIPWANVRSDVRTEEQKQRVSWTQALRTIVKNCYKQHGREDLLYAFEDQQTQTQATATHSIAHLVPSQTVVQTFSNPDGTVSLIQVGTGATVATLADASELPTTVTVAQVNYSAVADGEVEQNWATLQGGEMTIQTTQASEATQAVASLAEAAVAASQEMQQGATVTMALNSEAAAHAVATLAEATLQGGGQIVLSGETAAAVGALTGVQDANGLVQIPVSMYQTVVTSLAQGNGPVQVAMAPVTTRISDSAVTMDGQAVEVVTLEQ
Summary of the method: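 Cells (HepG2, transient MRTU transfection) are exposed to compound for 24 h, then RNA isolated and reporter mRNA amplified and fluorescently labelled. Fragments are separated by capillary electrophoresis; signal change is fitted bidirectionally relative to DMSO.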

[10] = biological target: Myc proto-oncogene protein (Homo sapiens) (UniProt P01106); assay: ATG_Myc_CIS: Attagene CIS-FACTORIAL HepG2 Assay for human Myelocytomatosis (Myc) Proto-Oncogene Transcription Factor (AID 2282990; active = hit-call score of the fitted dose curve at least 0.9, where 1 is the maximum; inactive = score below 0.9); conditions: HepG2, Attagene cis-reporter transcription factor activity; actives raise or lower the signal
Myc proto-oncogene protein (Homo sapiens), sequence (P01106 whole entry, looked up): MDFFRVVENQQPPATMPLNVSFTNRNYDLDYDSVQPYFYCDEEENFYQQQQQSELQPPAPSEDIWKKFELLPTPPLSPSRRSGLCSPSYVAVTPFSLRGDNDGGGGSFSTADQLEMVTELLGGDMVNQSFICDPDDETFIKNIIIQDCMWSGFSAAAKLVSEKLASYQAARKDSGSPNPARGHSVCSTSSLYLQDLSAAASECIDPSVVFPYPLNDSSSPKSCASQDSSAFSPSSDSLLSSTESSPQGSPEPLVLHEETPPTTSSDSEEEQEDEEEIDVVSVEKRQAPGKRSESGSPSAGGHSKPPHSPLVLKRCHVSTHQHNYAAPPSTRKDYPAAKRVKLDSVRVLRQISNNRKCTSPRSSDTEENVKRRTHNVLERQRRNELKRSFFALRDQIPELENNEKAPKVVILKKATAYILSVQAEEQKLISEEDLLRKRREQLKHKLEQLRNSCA
Summary of the method: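 Multiplexed cis-reporter transcription in HepG2 cells after 24 h chemical treatment. Reporter mRNA measured by RT-PCR and capillary electrophoresis fluorescence; activity fitted bidirectionally against DMSO control.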

[11] = biological target: Steroid hormone receptor ERR1 (Homo sapiens) (UniProt P11474); assay: ATG_ERRa_TRANS: Attagene TRANS-FACTORIAL HepG2 Assay for human Estrogen-Related Receptor alpha (ERRa) (AID 2282971); conditions: HepG2 Attagene TRANS reporter, ERRa transactivation
Steroid hormone receptor ERR1 (Homo sapiens), sequence (P11474 whole entry, looked up, the tested form may be a part): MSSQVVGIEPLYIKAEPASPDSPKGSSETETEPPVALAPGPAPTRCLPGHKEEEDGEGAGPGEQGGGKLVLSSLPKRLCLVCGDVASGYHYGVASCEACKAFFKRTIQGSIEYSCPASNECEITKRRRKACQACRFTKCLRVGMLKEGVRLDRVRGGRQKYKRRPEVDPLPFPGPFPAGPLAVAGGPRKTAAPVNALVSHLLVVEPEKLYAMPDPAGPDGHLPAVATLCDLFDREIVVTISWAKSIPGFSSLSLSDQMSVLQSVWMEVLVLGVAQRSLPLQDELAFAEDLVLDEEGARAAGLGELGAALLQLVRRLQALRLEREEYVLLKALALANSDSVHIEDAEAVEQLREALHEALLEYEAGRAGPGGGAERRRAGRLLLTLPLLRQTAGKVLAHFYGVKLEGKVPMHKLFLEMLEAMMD
Summary of the method: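 Reporter transcript induction was quantified by RT-PCR and capillary electrophoresis of FAM-labelled, HpaI-cut products after 24 h treatment of HepG2 cells carrying transiently transfected GAL4-UAS reporter units and an exogenous ERRa-Gal4 fusion; activity scored as increase over DMSO.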

[12] = ATG_M_19_TRANS: Attagene TRANS-FACTORIAL HepG2 Assay for M19 Transcription Factor (Internal Marker) (AID 2282974); conditions: HepG2 Attagene TRANS-FACTORIAL M19 internal marker reporter
Summary of the method: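 Reporter mRNA induction was measured in transfected HepG2 cells 24 h after dosing. Endpoint fitted upward relative to DMSO and serves as a background control within the multiplexed TRANS panel.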

[13] = biological target: Hepatocyte nuclear factor 4-alpha (Homo sapiens) (UniProt P41235); assay: ATG_HNF4a_TRANS: Attagene TRANS-FACTORIAL HepG2 Assay for human Hepatocyte Nuclear Factor 4 alpha (HNF4a) (AID 2282982); conditions: HepG2 HNF4a transactivation reporter, mRNA readout
Hepatocyte nuclear factor 4-alpha (Homo sapiens), sequence (P41235 whole entry, looked up, the tested form may be a part): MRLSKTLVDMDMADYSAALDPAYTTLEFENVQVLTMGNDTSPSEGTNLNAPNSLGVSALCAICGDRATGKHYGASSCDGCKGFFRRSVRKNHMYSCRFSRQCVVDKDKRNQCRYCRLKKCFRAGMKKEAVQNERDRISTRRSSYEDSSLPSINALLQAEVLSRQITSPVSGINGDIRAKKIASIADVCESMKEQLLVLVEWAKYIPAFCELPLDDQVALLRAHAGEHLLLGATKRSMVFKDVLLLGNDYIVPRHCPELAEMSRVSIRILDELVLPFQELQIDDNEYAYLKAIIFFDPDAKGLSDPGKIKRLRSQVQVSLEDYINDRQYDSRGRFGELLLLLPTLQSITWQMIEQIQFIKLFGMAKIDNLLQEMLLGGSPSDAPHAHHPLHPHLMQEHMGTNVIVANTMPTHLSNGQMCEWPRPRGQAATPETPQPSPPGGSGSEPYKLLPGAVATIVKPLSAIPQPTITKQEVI
Summary of the method: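 HepG2 cells transiently transfected with multiplexed GAL4-UAS reporter units responsive to chimeric NR-GAL4 proteins; compound exposure 24 h. Reporter mRNA quantified by RT-PCR, 6-FAM labelling, HpaI digestion and capillary electrophoresis; gain of signal versus DMSO baseline.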

[14] = ATG_NFI_CIS: Attagene CIS-FACTORIAL HepG2 Assay for human Nuclear Factor I (NFI) (AID 2282989; active = hit-call score of the fitted dose curve at least 0.9, where 1 is the maximum; inactive = score below 0.9); conditions: HepG2 cis-regulatory reporter, NFI response element transcription; actives raise or lower the signal
Summary of the method: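 Cells: human liver HepG2, transiently transfected with promoter-regulated reporter transcription units. Exposure 24 h. Detection: fluorescent RT-PCR products separated by capillary electrophoresis, normalised to DMSO negative control.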

[15] = biological target: Glucocorticoid receptor (Homo sapiens) (UniProt P04150); assay: ATG_GR_TRANS: Attagene TRANS-FACTORIAL HepG2 Assay for human Glucocorticoid Receptor (GR) (AID 2282978); conditions: HepG2 Attagene TRANS GR reporter, mRNA transcription;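 also: activators score as hits since higher reporter transcript over DMSO is fitted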
Glucocorticoid receptor (Homo sapiens), sequence (P04150 whole entry, looked up, the tested form may be a part): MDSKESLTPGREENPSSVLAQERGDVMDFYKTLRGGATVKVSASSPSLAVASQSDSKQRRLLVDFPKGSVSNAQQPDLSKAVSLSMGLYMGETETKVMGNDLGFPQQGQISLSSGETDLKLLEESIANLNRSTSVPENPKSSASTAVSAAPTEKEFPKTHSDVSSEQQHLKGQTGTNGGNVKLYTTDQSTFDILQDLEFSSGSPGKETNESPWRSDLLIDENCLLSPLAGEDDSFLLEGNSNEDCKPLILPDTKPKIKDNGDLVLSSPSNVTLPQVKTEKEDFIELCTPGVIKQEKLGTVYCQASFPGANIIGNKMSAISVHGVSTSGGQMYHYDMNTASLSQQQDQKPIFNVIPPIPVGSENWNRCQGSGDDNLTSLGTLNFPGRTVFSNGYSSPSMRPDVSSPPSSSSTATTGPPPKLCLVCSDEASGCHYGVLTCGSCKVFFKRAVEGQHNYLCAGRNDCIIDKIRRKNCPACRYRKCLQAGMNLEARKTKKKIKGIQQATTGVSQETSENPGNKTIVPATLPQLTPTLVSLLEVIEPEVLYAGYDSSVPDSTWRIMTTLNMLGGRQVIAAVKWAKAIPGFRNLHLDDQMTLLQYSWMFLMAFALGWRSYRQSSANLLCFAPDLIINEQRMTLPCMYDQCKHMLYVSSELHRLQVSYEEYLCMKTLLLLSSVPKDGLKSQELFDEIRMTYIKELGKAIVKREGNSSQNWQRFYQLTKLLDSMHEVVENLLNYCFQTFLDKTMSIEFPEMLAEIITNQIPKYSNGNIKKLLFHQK
Summary of the method: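 Reporter transcript levels, detected by fluorescence after RT-PCR and capillary electrophoresis, served as the endpoint. HepG2 cells bearing transfected GAL4-UAS reporters responsive to NR-GAL4 chimeras were incubated with compound 24 h; DMSO defined baseline.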

[16] = ATG_M_32_TRANS: Attagene TRANS-FACTORIAL HepG2 Assay for M32 Transcription Factor (Internal Marker) (AID 2282984); conditions: HepG2 Attagene TRANS M32 internal marker reporter;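 also: transcript level of a background control reporter unit measured by RT-PCR and capillary electrophoresis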
Summary of the method: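 HepG2 cells transiently transfected with multiple GAL4-UAS reporter transcription units, dosed for 24 hours; reporter mRNA quantified by RT-PCR, 6-FAM primer extension, HpaI digestion and capillary electrophoresis. Gain-of-signal fitted versus DMSO baseline; internal background-control marker.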

[17] = biological target: Transcriptional activator Myb (Homo sapiens) (UniProt P10242); assay: ATG_Myb_CIS: Attagene CIS-FACTORIAL HepG2 Assay for human Myeloblastosis (Myb) Proto-Oncogene Transcription Factor (AID 2282986; active = hit-call score of the fitted dose curve at least 0.9, where 1 is the maximum; inactive = score below 0.9); conditions: HepG2 Attagene CIS-FACTORIAL Myb reporter transcription; actives raise or lower the signal
Transcriptional activator Myb (Homo sapiens), sequence (P10242 whole entry, looked up): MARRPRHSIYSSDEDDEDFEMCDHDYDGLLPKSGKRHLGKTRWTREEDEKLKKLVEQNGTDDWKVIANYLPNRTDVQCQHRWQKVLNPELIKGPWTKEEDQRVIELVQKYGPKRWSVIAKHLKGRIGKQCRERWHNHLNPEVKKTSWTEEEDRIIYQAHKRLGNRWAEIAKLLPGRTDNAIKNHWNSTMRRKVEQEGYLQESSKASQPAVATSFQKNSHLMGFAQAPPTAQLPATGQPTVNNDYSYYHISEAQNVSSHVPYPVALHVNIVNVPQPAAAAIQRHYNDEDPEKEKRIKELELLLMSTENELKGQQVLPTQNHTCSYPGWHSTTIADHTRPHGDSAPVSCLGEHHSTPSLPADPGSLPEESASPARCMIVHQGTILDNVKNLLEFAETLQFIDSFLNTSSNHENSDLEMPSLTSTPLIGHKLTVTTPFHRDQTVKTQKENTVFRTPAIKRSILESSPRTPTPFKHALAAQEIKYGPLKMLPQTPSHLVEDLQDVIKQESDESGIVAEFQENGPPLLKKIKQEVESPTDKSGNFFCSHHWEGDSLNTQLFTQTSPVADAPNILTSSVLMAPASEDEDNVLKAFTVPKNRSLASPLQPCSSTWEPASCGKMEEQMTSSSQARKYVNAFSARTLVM
Summary of the method: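 Transiently transfected HepG2 cells, treated 24 h. Reporter mRNA quantified by RT-PCR/capillary electrophoresis; bidirectional fit relative to DMSO.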

[18] = ATG_GAL4_TRANS: Attagene TRANS-FACTORIAL HepG2 Assay for GAL4 (Internal Marker) (AID 2282976); conditions: HepG2 Attagene TRANS GAL4 internal marker reporter
Summary of the method: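 First, HepG2 cells were transfected with reporter units under GAL4-UAS control. Next, they were treated with chemical for 24 h. Finally, RNA was reverse-transcribed, PCR-amplified, FAM-labelled and resolved by capillary electrophoresis, with induction scored against DMSO.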

Measured: AC50

NNc1nc(-c2ccc([N+](=O)[O-])cc2)cs1
inactive: [1] | [2] | [3] | [4] | [5] | [6] | [7] | [8] | [9] | [10]

CC1=CC(=O)c2ccccc2C1=O
not listed: [2] | [4] | [7] | [15] | [16] | [17] | [18]
inactive: all other assays above

CCCCc1oc2ccccc2c1C(=O)c1cc(I)c(OCCN(CC)CC)c(I)c1
active: [2] 26.4 µM
not listed: [7] | [8] | [9] | [11] | [13] | [14] | [18]
inactive: all other assays above

CC(C)(C)C1CCCCC1O (stereo not given)
not listed: [3] | [5] | [7] | [11] | [12] | [13] | [16]
inactive: all other assays above

O=C(OC(=O)C(F)(F)C(F)(F)F)C(F)(F)C(F)(F)F
inactive: [1] | [2] | [18] | [5] | [17] | [9] | [14] | [10]

NCCN
inactive: [1] | [2] | [12] | [18] | [16] | [8] | [17] | [9] | [14] | [10]

Oc1ccc(Cc2ccccc2O)cc1
active: [1] 3.65 µM
not listed: [3] | [5] | [7] | [11] | [18]
inactive: all other assays above

CCCCCCCCCCCCOC(=O)c1cc(O)c(O)c(O)c1
inactive: [12] | [15] | [6] | [16] | [17] | [9] | [14] | [10]
active: [1] 11.1 µM | [2] 11.1 µM | [4] 45.1 µM

Oc1cccc2c(O)cccc12
active: [1] 11.1 µM
not listed: [4] | [11] | [12] | [13]
inactive: all other assays above

CCC(=O)O
not listed: [3] | [4] | [5] | [6] | [7] | [11]
inactive: all other assays above

O=C1c2ccc(O)c(O)c2C(=O)c2c(O)ccc(O)c21
active: [1] 4.53 µM
not listed: [4] | [11] | [12] | [15] | [16] | [18]
inactive: all other assays above

O=C1C=CC(=O)N1c1cccc(N2C(=O)C=CC2=O)c1
not listed: [2] | [7] | [8] | [12] | [13] | [18]
inactive: all other assays above

Oc1c(Cl)cc(Cl)cc1Sc1cc(Cl)cc(Cl)c1O
active: [2] 1.45 µM
not listed: [5] | [8] | [11] | [12] | [14] | [16] | [18]
inactive: all other assays above

Clc1ccc2c(Cl)ccnc2c1
inactive: [1] | [11] | [2] | [15] | [7] | [16] | [17] | [9] | [14] | [10]

CCc1cccc(CC)c1N(COC)C(=O)CS(=O)(=O)O
not listed: [4] | [5] | [6] | [7] | [8] | [11] | [12]
inactive: all other assays above

N=C(N)c1ccc(OCCCCCOc2ccc(C(=N)N)cc2)cc1
active: [1] 23.5 µM | [2] 48.1 µM
inactive: [18] | [15] | [7] | [17] | [9] | [10]

CCCCCCCCCCCC(=O)NCCCN(C)C
inactive: [1] | [12] | [17] | [9] | [10]
active: [2] 19.1 µM | [14] 17.1 µM

FC(F)(F)C1(F)C(F)(F)C(F)(F)C(F)(F)C1(F)F
inactive: [1] | [11] | [12] | [18] | [15] | [4] | [16] | [9] | [10]

COc1cccc(O)c1
not listed: [3] | [4] | [6] | [11] | [13] | [15]
inactive: all other assays above

O=P(O)(O)CCC(F)(F)C(F)(F)C(F)(F)C(F)(F)C(F)(F)C(F)(F)C(F)(F)C(F)(F)F
not listed: [3] | [11]
inactive: all other assays above

CCCCc1ccc2ccccc2c1S(=O)(=O)O
not listed: [5] | [6] | [7] | [11] | [13] | [15] | [18]
inactive: all other assays above
